High-throughput results deposited in PubChem by National Center for Advancing Translational Sciences (NCATS).
Only some compounds are listed: those with a hit (about 11% of all), similar ones and a draw of the others.
Vaccinia mCherry: vaccinia inhibition (mCherry reporter); 310,000 tested, 0.63% active; Vaccinia virus mCherry reporter infection, fluorescence; AID 720579; Potency, µM (doses to about 36.5 µM), inactives show at the top dose activity change, negative = inhibition, usual class: inhibitors; calls by dose curve; tested in A549 cells; also: % is scaled to controls: 0 for no effect and ±100 for the full control effect; nearly all actives have a fitted effect of over 35% in size
Pf growth 48h: inhibits P. falciparum growth in the first generation, 48 h. P. falciparum luciferase growth in erythrocytes, 48 h. Potency, µM (titrated, usually from 28.7 µM), inactives show at the highest dose activity change, negative = inhibition, usual class: inhibitors. 310,000 tested, 5.9% active. AID 504832; also: % is scaled to controls: 0 for no effect and ±100 for the full control effect
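Compounds are pin-transferred into medium, infected erythrocytes (2% hematocrit, 0.1% parasitemia final) are added, and plates sit one parasite generation at 37 C in 5% CO2. Detection reagent is then added and luminescence measured.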
HCV inhibitor: HCV inhibition. Potency, µM (titrated, usually from 41.8 µM), for the others: at the top dose activity change, negative = inhibition, hits mostly inhibitors. Huh7.5.1 HCVcc-Cre infection, luciferase reporter, 44 h. 340,000 tested, 3.4% active; also: % is scaled to controls: 0 for no effect and ±100 for the full control effect
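1,000 cells/well; 4 h culture; + compound; + HCVcc-Cre (~0.5 moi); 44 h; luciferase substrate, RT 15 min; read 15 sec.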
Vaccinia Venus: inhibitors of vaccinia virus (Venus reporter); Vaccinia virus Venus reporter expression, fluorescence; Potency, µM (highest dose often 36.5 µM), for inactives: at the highest dose activity change, negative = inhibition, actives largely listed as inhibitors; 330,000 tested, 0.46% active; calls by dose curve; tested in A549 cells; also: % is scaled to controls: 0 for no effect and ±100 for the full control effect; nearly all actives have a fitted effect of over 30% in size
NS1 function inh: inhibitors of influenza NS1 protein function; Potency, µM (highest dose often 46.1 µM), for the others: at the top dose activity, positive = more growth; 270,000 tested, 0.4% active; calls by dose curve; also: actives are rising curves; nearly all actives have a fitted effect of over 50% in size
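S. cerevisiae expressing influenza A NS1, grown in glucose, washed, then diluted 1:100 into pH 6.0 -URA galactose medium with 23 nl compound. Growth recovery read as OD600; NS1-free strain serves as control.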
Pf growth 96h: P. falciparum growth inhibition at 96 hour, primary screen for plastid delayed-death inhibitors; Potency, µM (titrated, usually from 28.7 µM), for inactives: at the highest dose activity change, negative = inhibition, most hits filed as inhibitors; 320,000 tested, 6.9% active; P. falciparum luciferase reporter growth, 96 h; also: % is scaled to controls: 0 for no effect and ±100 for the full control effect
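Readout is luminescence from an integrated firefly luciferase in P. falciparum. Red cells, 2% hematocrit and 0.05% parasitemia final, were cultured with compound through two parasite generations (96 hours) at 37 C, 5% CO2.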
The depositor's hits bear a star; i = inactive; ? = inconclusive; · = not tested or not shown; [ ] = another dose, or the depositor's remark. Unless noted, calls follow the shape of the dose curve; as a rule, active = well fitted inhibition curve with a large enough effect; inconclusive = small, poorly fitted or top-dose-only effect, or another doubt; inactive = no such curve, though single readings can be large or run the other way. Potency is read from the fitted curve at half-maximal effect.

SMILES	Vaccinia mCherry	Pf growth 48h	HCV inhibitor	Vaccinia Venus	NS1 function inh	Pf growth 96h
CCOc1ccccc1N1CCN(C(=O)c2cc(S(=O)(=O)N(C)C)ccc2N2CCCC2)CC1	·	10µM*	?	·	·	?
C#CCOCCOCCOCCNc1nc(N2CCN(C(=O)Cn3cc(CCO)nn3)CC2)nc(N2CCN(C(=O)[C@H]([C@@H](C)CC)n3cc(CCCN=C(N)N)nn3)CC2)n1	i	·	13%	-4%	·	·
O=C(CN1CCN(Cc2ccccc2)CC1)Nc1ccc([N+](=O)[O-])cc1C(=O)Nc1ccccc1F	-22%	10µM*	?	-29%	-7%	?
Cc1cccc(NC(=O)c2cc(-c3ccc4c(c3)OCCO4)on2)c1	-6%	·	·	-14%	·	·
O=S(=O)(c1ccc(Cl)cc1)N1CCN(C(=S)Nc2ccc(F)c(Cl)c2)CC1	-20%	0.66µM*	-1%	?	5%	0%
COc1cc2c(cc1OC)CN(C(=O)c1ccncc1)CC2	·	·	9%	·	1%	1%
O=[N+]([O-])c1ccccc1Sc1nccn1Cc1ccccc1	i	7%	?	-18%	-15%	3.3µM*
O=C(Nc1cccc2ncccc12)c1ccc([N+](=O)[O-])o1	?	?	25µM*	?	-20%	35%
CCOC(=O)c1c(C)nc2sc3c(=O)n(-c4ccc(C(C)=O)cc4)cnc3c2c1-c1ccc(OC)cc1	·	-6%	9%	-22%	12%	16%
O=C(NC(=S)NCc1ccccc1)c1cccnc1	i	21%	1%	-11%	·	?
Cc1nnc(C)c2c(C)n(Cc3ccc4c(c3)OCO4)c(C)c12	·	?	4.5µM*	·	10%	?
CN1CCN(C2=C(NS(=O)(=O)c3cccs3)C(=O)c3ccccc3C2=O)CC1	18µM*	?	11µM*	10µM*	3%	?
c1ccc2nc(-c3ccc4c(c3)OCO4)ccc2c1	i	292%	-9%	-1%	-3%	240%
COc1ccccc1OCc1ccc(C(=O)Nc2ccncc2)o1	·	-14%	?	·	-10%	-50%
CCCSc1nnc(Nc2ccccc2C)s1	-20%	58%	7%	-5%	-14%	101%
O=C(NCc1ccc(F)cc1)C1CCN(S(=O)(=O)c2ccc(N3CCCC3=O)cc2)CC1	-12%	·	·	-7%	·	·
Cc1cc(NC(=O)CSCC(=O)Nc2ccccc2N2CCCCC2)no1	-9%	13µM*	-2%	-23%	·	?
CN(CC(=O)NCC(c1ccco1)N1CCCCC1)S(=O)(=O)c1ccc(Cl)cc1 (stereo not given)	-7%	8.3µM*	-16%	-4%	·	?
Cc1nc2ccccc2cc1C(=O)N/N=C/c1cccs1	-12%	2%	20%	-8%	5%	19%
CCOc1cc2[nH]c(=O)n(CCC(=O)N3CCN(c4ccccc4)CC3)c(=O)c2cc1OCC	-14%	·	·	-5%	·	·
Cc1cc(C)c(S(=O)(=O)c2cccc(Cl)c2)c(Cl)n1	i	10µM*	?	-3%	·	?
O=C(N/N=C/c1cc(Br)cc(Cl)c1O)c1ccc2c(c1)OCO2	?	·	13µM*	?	·	·
CN(C)CCCn1c(=O)n(CCc2ccccc2)c(=O)c2c3c(sc21)CCCCC3	·	?	7%	·	-4%	?
CC(C)c1ccc(/C=N/NC(=O)c2nnn(-c3nonc3N)c2CSC2=NCCS2)cc1	?	?	11µM*	?	11%	?
Cc1cccc2sc(NC(=O)CN(C)S(=O)(=O)c3cccs3)nc12	·	20%	-22%	?	-72%	20%
SMILES	Vaccinia mCherry	Pf growth 48h	HCV inhibitor	Vaccinia Venus	NS1 function inh	Pf growth 96h
CCOC(=O)[C@@H]1[C@H]2COc3ccccc3[C@@H]2N2C(=O)N(c3cccc(Cl)c3)C(=O)[C@@]12C	i	-71%	-10%	-14%	-51%	10µM*
CN(CCc1ccccc1)C(=O)c1cccc(NC(=O)Cc2cccc(NC(=O)C3CCCN(C(=O)C4CC4)C3)c2)c1 (stereo not given)	i	·	-23%	0%	·	·
COc1ccc(C2CC(c3ccccc3Cl)=NN2c2ccc(S(N)(=O)=O)cc2)cc1 (stereo not given)	13µM*	·	?	?	·	·
Cc1cc(C)cc(CN2CCC(Oc3ccc(C(=O)N4CCCC4)cc3)CC2)c1	-21%	12µM*	-17%	-25%	-6%	-19%
Cc1ccc(C(=O)C(C)Oc2cccc(NC(=O)c3ccco3)c2)cc1 (stereo not given)	·	2.9µM*	-19%	3%	-44%	-2%
Nc1cc(-c2ccccc2)nn1S(=O)(=O)c1ccc(F)cc1	10µM*	·	10µM*	?	0%	10µM*
N=c1n(CC(=O)c2cccc([N+](=O)[O-])c2)c2ccccc2n1Cc1ccccc1	-17%	?	?	-2%	·	15%
c1ccc(C[C@@H](Nc2cccnc2)c2ccccc2)cc1	·	·	·	·	-10%	·
O=C(CN(c1ccccc1)S(=O)(=O)c1ccc(F)cc1)NC1CCCCCC1	-17%	4%	7%	-7%	1%	2.3µM*
C/C(=N\Nc1nc(N)cc(Cl)n1)c1ccc(Cl)c(Cl)c1	-20%	?	11µM*	-19%	·	-22%
CCc1nnc(NC(=O)c2ccc(S(=O)(=O)N3CCCCC3)cc2)s1	-2%	11%	1%	-10%	6%	-23%
Cc1ccc(C(=O)N2CCN(c3ccc4c(c3)C3CC4CCN3C(=O)OCc3ccccc3)CC2)cc1 (stereo not given)	-18%	·	·	-29%	·	·
CCn1ncc(CN2CCCC(C(=O)Nc3cccc(-c4cc5ccccc5[nH]4)c3)C2)c1C (stereo not given)	?	4.1µM*	?	?	?	-9%
CCOC(=O)C(CO)(NC(C)=O)C(=O)OCC	-1%	5%	-6%	2%	-3%	0.93µM*
CCC(=O)N/C(N)=N/c1nc(C)c2cc(OC)ccc2n1	·	3.3µM*	?	·	3%	-19%
O=C1CCCC(O)=C1N=Nc1ccc(C(=O)O)cc1	-9%	-15%	24%	-4%	13%	0%
CCC(=O)Nc1ccc2c(c1)ncn2CCc1ccccc1	·	5%	4%	·	1%	-12%
CCN1CCN(C(=O)Cn2ncc3c([nH]c4ccccc43)c2=O)CC1	·	7%	10%	·	-1%	0%
Nc1ccc(C(=O)OCC(=O)Nc2cccc(S(=O)(=O)NC3=NCCCCC3)c2)cc1[N+](=O)[O-]	-14%	·	?	-7%	·	·
COC(=O)CC1(C(=O)OC)Oc2ccc(Br)cc2C(=O)N1c1cc(Cl)cc(Cl)c1 (stereo not given)	-14%[7.34 µM]	5.2µM*	?	2%[7.34 µM]	-1%	9.3µM*
